# Assay outcomes deposited in PubChem BioAssay by National Center for Advancing Translational Sciences (NCATS).
# CtBP-E1A blk: qHTS Assay for Inhibitors of the CtBP/E1A Interaction. CtBP / adenovirus E1A interaction (AlphaScreen). AlphaScreen GST-E1A/His-CtBP binding, 1536-well; active compounds read low. activity change, % (no concentration beside the values). 0.49% of 340,000 active; in the data active = activity change below about -65%; inconclusive = mostly about -30% to -63%
#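 In 5 uL wells, 23 nL compound meets equimolar GST-E1A and His-CtBP (5X stock 125 nM each) for 2 h, 37 °C. Beads (5X, 50 ug/mL) then 1 h, 37 °C, dark.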
# Eya2 inh: qHTS Assay for Inhibitors of the Phosphatase Activity of Eya2 | Potency, µM (titrated, usually from 76.9 µM), inactives show at the highest dose activity, negative = inhibition, actives largely listed as inhibitors | Protein phosphatase EYA2 (Homo sapiens), O00167 | recombinant Eya2, OMFP fluorescence dephosphorylation (OMFP is methylfluorescein phosphate) | 0.006% of 330,000 active | AID 488837, 2010; also: potency is read from the fitted curve at half-maximal effect
#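 Eya2 (0.2 uM) preincubated 10 min at ambient with compound, then OMFP substrate added at 50 uM; 10 min reaction in 50 mM HEPES pH 7.5, 50 mM NaCl, 5 uM MgCl2, 0.05% BSA, 1 mM DTT. Fluorescence read at Ex 485/Em 525 nm.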
# TrxR1 substrate: qHTS Assay for Substrates of Mammalian Selenoprotein Thioredoxin Reductase 1 (TrxR1): qHTS. 0.01% of 390,000 active. Thioredoxin reductase 1, cytoplasmic (Rattus norvegicus), O89049. purified TrxR1 substrate turnover, NADPH consumption readout. Potency, µM (top dose mostly 114 µM), for the others: top-dose activity change, negative = substrate turnover; also: potency is read from the fitted curve at half-maximal effect; nearly all actives have a fitted effect of over 50% in size
# Target sequence (O89049 whole entry, looked up): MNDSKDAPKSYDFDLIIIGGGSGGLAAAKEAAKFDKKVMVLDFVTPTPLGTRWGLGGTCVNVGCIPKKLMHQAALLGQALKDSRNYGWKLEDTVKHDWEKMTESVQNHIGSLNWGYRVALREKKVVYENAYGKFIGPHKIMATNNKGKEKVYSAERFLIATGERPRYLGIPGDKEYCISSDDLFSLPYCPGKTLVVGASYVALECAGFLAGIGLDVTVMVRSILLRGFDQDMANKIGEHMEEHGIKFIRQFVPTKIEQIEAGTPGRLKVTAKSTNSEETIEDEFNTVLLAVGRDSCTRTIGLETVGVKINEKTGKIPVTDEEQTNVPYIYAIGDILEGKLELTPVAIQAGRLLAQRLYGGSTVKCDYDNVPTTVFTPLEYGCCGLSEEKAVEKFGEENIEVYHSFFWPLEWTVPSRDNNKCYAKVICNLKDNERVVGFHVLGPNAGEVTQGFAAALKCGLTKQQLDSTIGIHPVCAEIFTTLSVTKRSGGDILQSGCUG
#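 Rat TrxR1, dispensed at 90 nM, was prereduced with 400 uM NADPH (final) for 5 min at ~22 deg C, then incubated with compound 15 min before 400 uM selenite. A first-read NADPH fluorescence drop versus no-compound background flagged substrates.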
# TrxR1 inh: qHTS Assay for Inhibitors of Mammalian Selenoprotein Thioredoxin Reductase 1 (TrxR1): qHTS | 1% of 390,000 active | Potency, µM (titrated, usually from 114 µM), for the others: top-dose activity change, negative = inhibition, actives largely listed as inhibitors | recombinant rTrxR1, NADPH fluorescence consumption, selenite substrate | Thioredoxin reductase 1, cytoplasmic (Rattus norvegicus), O89049; also: potency is read from the fitted curve at half-maximal effect; nearly all actives have a fitted effect of over 65% in size
#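 Rat TrxR1 (90 nM in the dispensed reagent) was pre-reduced with 400 uM NADPH for 5 min at room temperature, then incubated with compound for 15 min. After 400 uM selenite was added, NADPH fluorescence (Ex 340/Em 450 nm) was followed for 8 min.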
# Six1-Eya2 inh: qHTS Assay for Inhibitors of the Six1/Eya2 Interaction; Homeobox protein SIX1 (Homo sapiens) + Protein phosphatase EYA2 (Homo sapiens), …; AlphaScreen GST-Six1/His-Eya2 binding, biochemical; active compounds read low; 0.56% of 360,000 active; activity change, % (concentration not given with the values); in the data active = activity change below about -65%; inconclusive = mostly about -30% to -63%
#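 AlphaScreen with GST-Six1 and His-Eya2 (5X mix: 250 nM and 500 nM), glutathione donor and nickel acceptor beads; buffer 50 mM Tris pH 8.0, 300 mM NaCl, 1 mM TCEP; 1 h at 37 C in the dark.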
# GALK inhibitor: qHTS Assay for Inhibitors of Human Galactokinase (GALK); 0.007% of 270,000 active; Potency, µM (top dose mostly 57.5 µM), for the others: top-dose activity change, negative = inhibition, most hits filed as inhibitors; Purified GALK, Kinase-Glo residual ATP luminescence; P51570; also: potency is read from the fitted curve at half-maximal effect
#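 ATP-depletion format; final 35 uM ATP, 100 uM D-galactose, 5 nM enzyme; pH 8.0 HEPES/Mg2+ buffer; 60 min RT; luminescence read 10 min after detection reagent.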
# Active calls of the source: *; ? = inconclusive; . = not tested or not shown; ! = not active in a repeat; [ ] = remark or other dose. Only some compounds are listed: those with a hit (about 1.5% of all), similar ones and a draw of the others. Unless noted, calls follow the shape of the dose curve; as a rule, active = well fitted curve in the direction sought with a large enough effect; inconclusive = small, poorly fitted or top-dose-only effect, or another doubt; inactive = no such curve, though single readings can be large; an effect the other way counts as inactive or inconclusive. % is scaled to controls: 0 for no effect and ±100 for the full control effect.
SMILES,CtBP-E1A blk,Eya2 inh,TrxR1 substrate,TrxR1 inh,Six1-Eya2 inh,GALK inhibitor
CCOc1ccc(C2C(=O)N(C3CCCCCC3)CC(=O)N2Cc2ccccc2)cc1OC (stereo not given),.,.,3%[57.1 µM],29%[57.1 µM],.,.
O=C(N/N=C/c1ccc(Cl)cc1Cl)c1ccncc1,.,-8%,-1%,18%,5,6%
COc1cccc(/C=N/NC(=O)c2c(C)nc3ccc(Br)cn23)c1O,-91*,-2%,0%,9%,-92*,0%
CC(C)(C)c1cc(N2CCOCC2)n2ncc(-c3ccc(Cl)cc3)c2n1,18,-4%,174%,89µM*,0,-4%
Oc1cccc(NC(=S)N=Nc2c(O)[nH]c3ccccc23)c1,-68*,8%,-7%,-16%,?,-1%
O=C(Nc1ccccc1)Nc1ccc(Oc2ncnc3cc(Cl)ccc23)nc1,12,2%,7%,27%,10,3%
Cc1c(CC(=O)O)c(=O)oc2cc3occ(-c4ccccc4)c3cc12,0,-5%,5%,4%,-3,-3%
Cc1n[nH]c(=S)n(/N=C/c2cccs2)c1=O,-72*,10%,7%[57.1 µM],14%[57.1 µM],?,-2%
COc1ccc(NC(=O)C2CCN(S(=O)(=O)c3ccc4[nH]c(=O)ccc4c3)CC2)c(OC)c1,.,.,-15%[57.1 µM],-23%[57.1 µM],.,.
c1ccc(CNc2nc3c(-c4ccccc4)nnn3c3ccccc23)cc1,.,.,6%,12%,.,.
CC(CC(=O)N1CCN(C(=O)c2ccccc2)CC1)c1ccccc1 (stereo not given),-12,4%,10%[57.1 µM],18%,-19,4%
N#CC1=C(N)N(c2cccc(Cl)c2)C2=C(C(=O)CCC2)C1c1cc(CN2CCOCC2)cs1 (stereo not given),.,.,2%,48%[11.4 µM],.,.
O=S(=O)(Nc1cccc(-c2cn3cccnc3n2)c1)c1ccc(F)cc1,-1,2%,188%,?,-67*,0%
Nc1cccc2c1C(=O)N(C(=O)/C=C/c1cccc(F)c1)C2=O,-24,-3%,2%,28µM*,-16,1%
O=C(Cn1c(=O)n(-c2ccccc2Cl)c(=O)c2sc3ccccc3c21)N1CCCC1,.,.,107%,-12%,.,.
O=c1[nH]nc(N=Nc2c(O)[nH]c3ccc(F)cc23)c(=O)[nH]1,-71*,.,0%,20%,-80*,.
N#Cc1c(SCC(=O)Nc2nncs2)sc2c(O)cc(=O)[nH]c12,-82*,1%,-8%,1%,?,-1%
O=C1OC(Nc2nc(-c3ccc(F)cc3)cs2)c2ccccc21 (stereo not given),-3,13%,-4%,56µM*,-2,0%
CC(=O)Nc1ccc(S(=O)(=O)Nc2nc3ccccc3nc2Nc2cccc(O)c2)cc1,14,-2%,1%,10%,12,-2%
COc1ccc(CN2CCCN(CC(=O)Nc3cc(C)ccc3C)S2(=O)=O)cc1,.,.,4%[57.1 µM],18%[57.1 µM],.,.
CCc1ccccc1NC(=O)CSc1nc2n[nH]c(C)c2c(=N)n1-c1cccc(OC)c1,-70*,-4%,-2%,9%,?,-3%
COc1ccc(S(=O)(=O)n2oc(=O)cc2-c2ccccc2)cc1OC,?,-5%,-6%,?,-95*,0%
O=C(CNC(=O)c1ccccc1Br)N/N=C\c1cc([N+](=O)[O-])cc(Br)c1O,-73*,4%,-18%,-12%,?,3%
O=[N+]([O-])c1c(Nc2ccc(O)cc2)cc(Cl)c2nonc12,.,-9%,3%[57.1 µM],?,-26,-6%
CC(=O)N(C)c1ccc(/C=C2\C=Cc3ccccc32)cc1,.,.,-4%,?,.,.
SMILES,CtBP-E1A blk,Eya2 inh,TrxR1 substrate,TrxR1 inh,Six1-Eya2 inh,GALK inhibitor
CC(=O)OCON[N+]([O-])=NC(C)C,.,.,4%,16µM*!,.,.
CCOC(=O)c1cc(C)sc1/N=C/C1C(=O)CCCC1=O,0,-16%,-13%,-22%,-8,0%
Cc1cc(C)nc(SCc2nnc(SCC(=O)NCc3ccco3)n2-c2ccccc2)n1,-1,11%,-2%,50µM*,-3,2%
COC(=O)C1CCN(c2cc(=O)n(-c3ccc(OC)cc3)c(=O)[nH]2)CC1,6,22%,6%[57.1 µM],28µM*,-1,2%
CC(C)C1CC(CCNCc2ccc(N(C)C)cc2)(c2ccccc2)CCO1 (stereo not given),?,1%,-3%,-3%,-65*,1%
O=C(/C=C/c1ccc([N+](=O)[O-])cc1)Oc1ccc(/C=N/NC(=O)c2ccncc2)cc1,.,-2%,-5%,35µM*,?,-9%
O=C(Nc1cccc(-c2nn[nH]n2)c1)c1ccc(Br)s1,-69*,5%,-19%,-24%,?,1%
CCS(=O)(=O)c1c([N+](=O)[O-])ncn1C,.,5%,3%,0.79µM*,2,1%
O=C(NNC(=O)c1cc(S(=O)(=O)N2CCOCC2)c(Cl)cc1Cl)c1ccccc1F,-87*,-2%,-4%,14%,-66*,.
O=C(NCCCNCCCNC(=O)c1ccc(/C=N/O)nc1)c1ccc(/C=N/O)nc1,.,0%,-8%,1%,-87*,-14%
CCc1nnc(NC(=O)[C@@H]2CCCN2C(=O)c2cccs2)s1,.,.,3%,4%,.,.
CCN(CC(=O)Nc1cc(Cl)ccc1C)C(=O)C1COc2ccccc2O1 (stereo not given),.,4%,0%,50µM*,-1,.
C/C=C(\C)C(=O)NCCN1C2=NC[C@H](C(C)C)N2C[C@@H]1Cc1ccc(OC)cc1,-70*,6%,3%,-15%,-72*,1%
O=C(Cn1cncn1)N/N=C/c1cc([N+](=O)[O-])ccc1O,.,3%,-13%,9%,-91*,-4%
COc1cccc(Nc2nc(-c3sc(C)nc3C)cs2)c1,.,-19%,14%[2.29 µM],32%,-13,5%
Cc1sc2ccccc2[n+]1C,.,.,5%,68%,.,.
Cc1ccc(-n2nc(C)c3c(C)cc(=O)n(CC(=O)Nc4cccc(C)c4C)c32)cc1,.,.,-7%[57.1 µM],-5%[57.1 µM],.,.
